The campaign covered roughly 39,000 compounds. About 220 (0.56%) showed activity. This excerpt belongs to a sample that is enriched for actives. A number with no mark means an inactive call.

Data on 13 molecules can be found in the supplement of paper PMC9446081.
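Further: Wild-type cells incubated without shaking, value is the mean of two biological replicates.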

The experiment concerns Escherichia coli K-12 BW25113. As to the kind of experiment: relative growth (OD600 normalised to plate interquartile mean) (fraction); higher = less growth inhibition, active = 0.2 or less. Particulars: 50 µM; LB; incubation time: overnight (16-24 h).
`CC(C)NC(=O)Nc1ccc2c(c1)C(=O)N([C@H](C)CO)C[C@H](C)[C@@H](CN(C)C(=O)C1CCCCC1)OCCCC[C@@H](C)O2`: the relative growth was 0.984.
The result for `CCc1nnc(N)[nH]1` reads 0.947.
Regarding `CON=C(C(=O)NC1C(=O)N2C(C(=O)O)=C(CSC(=O)c3ccco3)CSC12)c1csc(N)n1.Cl` (stereo not drawn), the relative growth is 0.0447 (active).
In the case of `NC(=O)[C@@H]1C(=O)C[C@@H]2C[C@@H]3Cc4cccc(O)c4C(=O)[C@@H]3C(=O)[C@]2(O)C1=O` it was 0.164 (active).
Take `COc1ccc(S(=O)(=O)N(C)C[C@H]2OCCCC[C@H](C)Oc3ccc(NS(=O)(=O)c4cn(C)cn4)cc3C(=O)N([C@@H](C)CO)C[C@@H]2C)cc1`: the relative growth was 1.
Turning to `CCn1cc(C(=O)O)c(=O)c2cc(F)c(N3CCNCC3)cc21`, the relative growth is 0.0456 (active).
The result for `C[C@@H]1CN([C@H](C)CO)C(=O)c2cc(NC(=O)Nc3ccc(C(F)(F)F)cc3)ccc2O[C@@H]1CN(C)Cc1ccc(-c2ccccc2)cc1` reads 0.996; that for `C[C@H]1CN([C@@H](C)CO)C(=O)Cc2cc(NC(=O)C3CCCCC3)ccc2O[C@@H]1CN(C)S(C)(=O)=O`, 0.992.
In the case of `Cc1noc(C)c1S(=O)(=O)Nc1ccc2c(c1)C(=O)N([C@H](C)CO)C[C@H](C)[C@H](CN(C)Cc1ccncc1)O2` it was 0.999; in that of `CC1(C)SC2C(NC(=O)C(N)c3ccc(O)cc3)C(=O)N2C1C(=O)O` (stereo not drawn), 1.1; in that of `[N-]=[N+]=Nc1ccccc1C[C@@]1(C(=O)NC[C@@H](O)CO)N=C(c2ccc(OCCCO)cc2)O[C@@H]1c1ccccc1`, 1.
The result for `CC(C)NC(=O)Nc1ccc2c(c1)C(=O)N([C@H](C)CO)C[C@@H](C)[C@H](CN(C)S(=O)(=O)c1ccc(Cl)cc1)O2` reads 1.03; that for `CC1(C)SC2C(NC(=O)Cc3ccccc3)C(=O)N2C1C(=O)[O-].[K+]` (stereo not drawn), 0.576.
